Source: PubChem BioAssay AID504408 (Broad Institute, 2011)
In all, about 300,000 compounds went through this assay and about 5,200 (1.7%) were called active. The list comes from a sample in which actives are over-represented; it also holds similar structures and randomly drawn compounds. Values without a mark were called inactive.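 Rule for the calls: active = mean replicate activation of at least 50% with a set share of replicates each reaching 50%; inconclusive = only one of those two conditions met; inactive = mean below 50% and too few replicates reaching it.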

Assay: HSF-1 response element luciferase induction – NIH3T3-HGL cells, MG132 stress, luminescence, single point, primary screen (AID 504408);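 note: 0% = median of the neutral control wells and 100% = twice that signal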
Conditions: NIH3T3-HGL HSF-1 luciferase reporter, MG132, 8 h; at 9 µM; active compounds read high; 100% = twice DMSO control signal

SMILES | activation
CC(NC(=O)c1ccccc1SCC(=O)N1CCCC1)c1ccccc1 (configuration not stated) | -5.63%
O=C1CC2(CCN(C(=O)COc3ccc(F)cc3)CC2)Oc2ccccc21 | 12%
N[C@@H](Cc1ccccc1)C(=O)N1CCOCC1 | -19.9%
COc1cc(/C=N/NC(=O)c2cc(-c3ccccc3C)nc3ccccc23)cc(OC)c1O | 18.6%
CC(=O)Nc1ccc(N2C(=O)C3C4C=CC(CC4)C3C2=O)cc1 (configuration not stated) | 6.25%
N#CC(=C1SC=CS1)c1nc(-c2ccccc2)cs1 | 44.5%
Brc1ccc2nc(N3CCCC3)sc2c1 | 68.3% (active)
O=S(=O)(c1ccccc1)N1CCC(c2ccccc2)CC1 | -26.8%
O=[N+]([O-])c1ccccc1/C=C/CN1CCC(O)CC1 | -18.5%
CC1=NNC(=O)C1Cc1c(Cl)cccc1Cl (configuration not stated) | 8.87%
CCOc1cccc(/C=C/c2ccc3ccccc3n2)c1OC(C)=O | 132% (active)
O=S(=O)(NCCCc1ccccc1)c1ccc(Br)cc1 | 11.6%
CCC(C)N(C(=O)Cn1nc(C)c([N+](=O)[O-])c1C)C1CCS(=O)(=O)C1 (configuration not stated) | -1.43%
O=C1CCCC(O)=C1C=NCCc1ccccc1 | 21%
COc1ccc(N2CCN(C(=O)COC(=O)c3cccc(S(=O)(=O)Nc4ccccc4OC)c3)CC2)cc1 | 5.51%
Cc1c(NC(=O)C(C)OC(=O)c2c3c(nc4ccccc24)CCC(C)C3)c(=O)n(-c2ccccc2)n1C (configuration not stated) | -5.9%
CCCCN(C(=O)c1ccc(C)o1)c1c(N)n(CCCC)c(=O)[nH]c1=O | 12.2%
CCOC(=O)C1=C(c2ccccc2)NC(=O)NC1c1cc(OC)c(OC)cc1OC (configuration not stated) | -12.4%
Oc1ccc(-c2cccc(-c3ccc(O)cc3)c2)cc1 | 62% (active)
COc1cc(NC(=S)NCc2ccco2)c(OC)cc1Cl | 62.1% (active)
O=C1N=C(N2CCCC2)S/C1=C\c1cccc(Br)c1 | 103% (active)
O=C(c1cc(COc2c(F)cccc2F)on1)N1CCSCC1 | 13.6%
Cc1cccc(N2C(=O)SC(N(CC(=O)O)c3cccc(C)c3)C2=O)c1 (configuration not stated) | 17.2%
O=C(Nc1ccc(Br)cn1)c1ccc([N+](=O)[O-])cc1Cl | 69.9% (active)

SMILES | activation
CC(C)CC(=O)N/C(N)=N/c1nc2ccccc2s1 | 10.3%
CC1CCN(c2ccc(-c3ccc(NC(=O)c4ccco4)cc3)nn2)CC1 | -39.2%
CC(=O)Nc1ccc(C(=O)NNC(=O)CCCCC(=O)NNC(=O)c2ccc(NC(C)=O)cc2)cc1 | 0.0985%
Cc1ccc(S(=O)(=O)Nc2nc3ccccc3s2)cc1[N+](=O)[O-] | 9.23%
CCOc1cc(/C=C/c2nc3ccccc3c(=O)[nH]2)cc(Br)c1OC | 14.8%
O=C1c2ccccc2C(=O)N1CCOc1ccc(F)cc1 | 43.4%
CCCCOc1ccc(CSC(=N)N)cc1[N+](=O)[O-] | -29.6%
O=C(CSc1cccc2cccnc12)N/N=C/c1cccnc1 | 161% (active)
Cc1nnc(N/N=C/c2ccccn2)[nH]c1=O | -18.5%
COC(=O)c1sccc1NC(=O)c1ccc(Cl)cc1 | 12.5%
CCOC(=O)C1=C(CSc2nccn2C)NC(=O)NC1c1ccc(OC)cc1 (configuration not stated) | 30.7%
CCCNC(=O)c1onc(CSc2ccc(F)cc2)c1C(=O)NC(C)C | -0.0105%
O=C(O)CC1=C(Nc2ccccc2)C(=O)N(c2ccccc2)C1c1ccc(Cl)cc1 (configuration not stated) | 65.5% (active)
O=C(O)C(c1ccccc1)N1C(=O)/C(=C\c2ccc(-c3cccc(Cl)c3)o2)SC1=S (configuration not stated) | -2.76%
Cc1ccc2cc(C)c(N3CCN(c4ccc(F)cc4)CC3)nc2c1 | 5.08%
CN(C)CCN(C(=O)CN1C(=O)c2ccccc2C1=O)c1nc2cc3c(cc2s1)OCCO3 | 16%
CCOc1ccc(NC(=O)CN(C)C(=O)COc2cccc(CC)c2)cc1OCC | -14.1%
COc1ccc(C2=NN(c3ccccc3)C(c3cccs3)C2)cc1 (configuration not stated) | 50.9% (active)
CCC(C)N(C(=O)CSc1ncnc2c1cnn2-c1ccccc1)C1CCS(=O)(=O)C1 (configuration not stated) | -5.54%
COc1ccc(C(=O)N2CC3(C)CC2CC(C)(C)C3)cc1OC (configuration not stated) | -7.35%
Cc1ccc(OCc2nc3ccccc3n2C)cc1 | 75.6% (active)
COc1cccc(C(=O)NCCS(=O)(=O)NCC2CCCO2)c1 (configuration not stated) | -6.64%
CC(C)c1cc(CN2CCOCC2)cc(C(C)C)c1O | 4.46%
